This is part of a sample that, as a whole, favours compounds with a hit. Of some 83,000 tested, about 20% had one in any assay.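 The test compound was applied at a single concentration to cells in 96-well plates for 48 hours, and percent growth was recorded.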 Active and inactive are the calls of the source. The calls were made as follows: active = growth percent below 10; inactive = the rest.
Experiments:
Assay in all cases: NCI-60 one-dose screen, 48 h (100 = growth as untreated, 0 = no growth, -100 = all killed)
Details in all cases: 10 µM unless noted
[1] = test system: SK-MEL-2 melanoma
[2] = test system: EKVX NSCLC
[3] = test system: SN12C renal
[4] = test system: UO-31 renal
[5] = test system: TK-10 renal
[6] = test system: ACHN renal
[7] = test system: CAKI-1 renal
[8] = test system: A498 renal
[9] = test system: CCRF-CEM leukemia
[10] = test system: MOLT-4 leukemia
[11] = test system: SR leukemia
[12] = test system: RPMI-8226 leukemia
[13] = test system: OVCAR-8 ovarian
[14] = test system: OVCAR-5 ovarian
[15] = test system: OVCAR-4 ovarian
[16] = test system: SK-OV-3 ovarian
[17] = test system: IGROV1 ovarian
[18] = test system: OVCAR-3 ovarian
[19] = test system: HS 578T breast
[20] = test system: NCI/ADR-RES ovarian

Measured: growth

O=C(O)c1ccc2c(c1Sc1ccccc1)C(=O)c1ccccc1C2=O
inactive: [1] 90.5% | [2] 36.1% | [3] 96.6% | [4] 77% | [5] 86.5% | [6] 95.3% | [7] 84.4% | [8] 114% | [9] 91.9% | [10] 113% | [11] 95.6% | [12] 106% | [13] 105% | [14] 101% | [15] 92.9% | [16] 101% | [17] 92.2% | [18] 89.6% | [19] 114% | [20] 105%

Cc1cc(-c2nc3ccccc3s2)ccc1NC(=O)COc1ccc(Cl)cc1
inactive: [1] 104% | [2] 78.9% | [3] 88.3% | [4] 69% | [5] 53.7% | [6] 95.5% | [7] 84.5% | [8] 106% | [9] 106% | [10] 94.5% | [11] 87.5% | [12] 72.1% | [13] 105% | [14] 65.5% | [15] 56.5% | [16] 104% | [17] 31.6% | [18] 120% | [19] 117% | [20] 93.3%

Cc1cc(N/N=C/c2nc(-c3ccc(Cl)cc3)oc2C)c2cc(Br)ccc2n1
inactive: [1] 108% | [2] 86.4% | [3] 20.5% | [4] 55.9% | [5] 25.2% | [6] 75.8% | [7] 90% | [8] 92.6% | [10] 15% | [14] 96.1% | [16] 104% | [17] 63.3% | [19] 78.6% | [20] 14.7%
active: [9] 4.11% | [11] 4.22% | [12] -15% | [13] 8.16% | [15] -83% | [18] -21.2%

COc1cnc2c(c1)C(=O)c1c-2n(CCCBr)c(=O)c2cc([N+](=O)[O-])ccc12
active: [1] 6.39% | [3] -15.3% | [4] -10.8% | [6] 3.87% | [7] 2.8% | [8] -29.8% | [9] 8.19% | [10] 7.84% | [11] 7.47% | [12] -12.9% | [13] 2.09% | [14] 5.53% | [15] 5.15% | [16] 8.4% | [17] 2.21% | [18] -44.1%
inactive: [2] 34.2% | [5] 36.5% | [19] 36.9% | [20] 11.6%

Nc1ccc2c(c1)C(=O)NC2=O
inactive: [1] 117% | [2] 112% | [3] 94.9% | [4] 70.8% | [5] 118% | [6] 99.3% | [7] 99.6% | [8] 119% | [10] 105% | [11] 40.7% | [12] 84.1% | [13] 106% | [14] 92.8% | [15] 82.8% | [16] 100% | [17] 113% | [18] 105% | [19] 93.5% | [20] 95.2%
active: [9] -49.6%

Cc1ccc(-c2nc(/C=N/Nc3cc(C)nc4ccc(Br)cc34)c(C)o2)cc1
active: [2] 2.6% | [3] -83.4% | [4] -98% | [5] -17.5% | [6] -85.1% | [7] -71.5% | [9] -42.1% | [10] -34.7% | [11] 2.27% | [12] -38.5% | [13] -63.5% | [14] -68.7% | [15] -94.3% | [17] -77.3% | [18] -94.8% | [20] -69.9%
inactive: [1] 95.8% | [8] 86.6% | [16] 105% | [19] 102%

CNc1cc2nc3cc(NC)c(C)cc3cc2cc1C
active: [2] -0.852% | [7] 7.63% | [10] 1.13% | [11] -27.6% | [12] 3.16% | [13] 2.25% | [18] 3.6%
inactive: [1] 48.5% | [3] 14.2% | [4] 34.5% | [5] 24.5% | [6] 20.6% | [8] 16.5% | [9] 40.9% | [14] 24.5% | [15] 10.8% | [16] 12.7% | [17] 21.1% | [19] 13.1% | [20] 40.7%

COc1cc(/C=C2\CN(C(=O)CCN3CCC(=NO)CC3)C/C(=C\c3cc(OC)c(OC)c(OC)c3)C2=O)cc(OC)c1OC
active: [1] -26.9% | [2] -36.1% | [3] -9.11% | [4] -96.2% | [5] -69.2% | [6] -44.2% | [7] -77.2% | [8] -87.2% | [9] -37.3% | [10] 2.41% | [11] 9.11% | [12] -40.1% | [13] 1.55% | [14] -65.4% | [15] -82.4% | [16] -7.89% | [17] -53.4% | [18] -97.6% | [19] 6.39% | [20] 9.97%

Clc1nc(Cl)c2c3c(sc2n1)CCCC3
active: [10] -27.8% | [11] -36.4% | [12] 1.89% | [18] -35.9%
inactive: [1] 20% | [2] 89.8% | [3] 27.5% | [4] 65.6% | [5] 91% | [6] 45.1% | [7] 64.2% | [8] 127% | [9] 10.7% | [13] 39.8% | [14] 96.5% | [15] 44.1% | [16] 107% | [17] 38.4% | [19] 76.2% | [20] 99.7%

C[C@@H]1CCC2=C(CCC[C@]2(C)C(=O)O)[C@@]1(C)CCc1ccoc1
inactive: [1] 92.1% | [2] 101% | [3] 89.6% | [4] 87.7% | [5] 92.3% | [6] 101% | [7] 99.6% | [8] 83.3% | [9] 102% | [10] 113% | [11] 97.6% | [12] 92.9% | [13] 94.2% | [14] 112% | [15] 109% | [16] 99.1% | [17] 99.8% | [18] 101% | [19] 88% | [20] 98.7%

O=C(Cc1ccccc1)c1ccc(Cl)cc1
inactive: [1] 99% | [2] 87.4% | [3] 89% | [4] 111% | [5] 99.5% | [6] 103% | [7] 75.2% | [8] 90.9% | [9] 99.1% | [10] 84.2% | [11] 96.7% | [12] 160% | [13] 103% | [14] 83.2% | [15] 107% | [16] 107% | [17] 105% | [18] 111% | [19] 120% | [20] 96.6%

COc1ccc(/C=N\NC(=O)CN2CCN(c3cc4c(cc3F)c(=O)c(C(=O)N/N=C/c3ccc(OC)cc3)cn4C3CC3)CC2)cc1
inactive: [1] 103% | [2] 71.7% | [3] 79% | [4] 57.6% | [5] 100% | [6] 89.7% | [7] 95.1% | [8] 73.6% | [9] 81.5% | [10] 60% | [11] 72.1% | [12] 69.4% | [13] 92.2% | [14] 122% | [15] 80.7% | [16] 112% | [17] 72% | [18] 85.2% | [19] 92.4% | [20] 88.2%

COc1ccc(/C(=C/c2ccc3ccccc3c2)c2nn[nH]n2)cc1OC
active: [18] -17.3% | [20] -15.4%
inactive: [1] 40.3% | [2] 43.9% | [3] 37.2% | [4] 41.4% | [5] 54.5% | [6] 54.4% | [7] 23.3% | [8] 14.5% | [9] 19.7% | [10] 37.8% | [11] 15% | [12] 16.6% | [13] 40.5% | [14] 60% | [15] 62.7% | [16] 39% | [17] 48.7% | [19] 36.5%

COCCOC(=O)C1=C(C)NC(=S)NC1c1ccc2c(c1)OCO2 (stereo not given)
inactive: [1] 93% | [2] 105% | [3] 104% | [4] 87.8% | [5] 104% | [6] 106% | [7] 99.8% | [8] 96.1% | [9] 104% | [10] 96.9% | [11] 95.5% | [12] 105% | [13] 102% | [14] 109% | [15] 103% | [16] 103% | [17] 105% | [18] 111% | [19] 104% | [20] 103%

C=C(C[n+]1ccccc1)[C@@H]1CC[C@]2(C(=O)OC)CC[C@]3(C)[C@H](CC[C@@H]4[C@@]5(C)CC[C@H](O)C(C)(C)[C@@H]5CC[C@]43C)[C@@H]12
inactive: [1] 100% | [2] 104% | [3] 95.4% | [4] 74% | [5] 113% | [6] 96.5% | [7] 90.6% | [8] 123% | [9] 99% | [10] 101% | [11] 108% | [12] 91.1% | [13] 102% | [14] 102% | [15] 99.7% | [16] 95% | [17] 98% | [18] 108% | [19] 101% | [20] 103%

Cc1ccc2c(c1)C(=O)c1c-2c(OCCCN(C)C)nc2ccccc12
inactive: [1] 44.7% | [2] 28.4% | [3] 19.4% | [5] 37.2% | [7] 24.2% | [8] 33.3% | [9] 19.3% | [13] 17.2% | [14] 51.6% | [15] 27.3% | [16] 60.3% | [18] 55% | [19] 35.3% | [20] 25.1%
active: [4] 3.12% | [6] -6.51% | [10] -10.5% | [11] -27.5% | [12] -16.3% | [17] 3.1%

Reference: PubChem BioAssay (NCI)
